Records with an inconclusive call do not appear. Where a structure was tested more than once in an assay, its records may differ in their call. Calls of active or inactive are those of the source. How the source made its calls: active means hit-call score of the fitted dose curve at least 0.9, where 1 is the maximum; inconclusive means response in the unintended direction; inactive means score below 0.9.

Chain of bovine Gamma-Aminobutyric Acid Type A Receptor Agonist (GABAR Agonist), GABRA1 (gene 780973) (P08219 whole entry, looked up): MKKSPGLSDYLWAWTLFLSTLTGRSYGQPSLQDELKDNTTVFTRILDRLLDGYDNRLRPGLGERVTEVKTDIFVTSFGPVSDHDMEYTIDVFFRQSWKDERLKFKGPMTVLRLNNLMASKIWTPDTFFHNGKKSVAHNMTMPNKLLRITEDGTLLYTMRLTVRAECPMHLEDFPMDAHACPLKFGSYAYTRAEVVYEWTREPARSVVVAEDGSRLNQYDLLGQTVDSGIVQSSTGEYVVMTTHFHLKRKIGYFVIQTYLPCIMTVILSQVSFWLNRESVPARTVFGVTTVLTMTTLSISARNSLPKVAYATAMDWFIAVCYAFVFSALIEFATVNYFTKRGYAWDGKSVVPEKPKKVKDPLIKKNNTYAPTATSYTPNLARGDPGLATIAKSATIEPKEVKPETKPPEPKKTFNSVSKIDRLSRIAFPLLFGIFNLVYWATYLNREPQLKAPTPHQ

One experiment has as its target bovine Gamma-Aminobutyric Acid Type A Receptor Agonist (GABAR Agonist), GABRA1 (gene 780973) (UniProt P08219). The experiment can be described thus: NVS_LGIC_bGABAR_Agonist: NovaScreen (NVS) Ligand-Gated Ion Channel Assay for bovine Gamma-Aminobutyric Acid Type A Receptor Agonist (GABAR Agonist) (AID 2283338). The method, boiled down: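 Radioligand binding to bovine cerebellar membranes in agonist format, read by filter-based scintillation counting after 1 h. Primary screen in duplicate at 25 uM, with actives followed in concentration series. Gain of signal versus DMSO.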
Consider `CCCCCCCCCCCCCN1CC(C)OC(C)C1` (centres undefined), for which the molecule was called inactive. On the same count and under the same terms, then `CC(C)(O)c1cnn2c(-c3ccc(F)c(-c4c(F)cccc4C#N)c3)cnc2n1`, with “inactive”; and `CCC12COCN1COC2`, with “inactive”.

Regarding `CCC[CH2][Sn]([Cl])([CH2]CCC)[CH2]CCC`, the molecule was classed as inactive.

Consider `CCCCOC(=O)c1ccccc1C(=O)OCc1ccccc1`, for which the outcome was inactive. On to `C=CCc1ccc2c(c1)OCO2`, for which the outcome was inactive. Still for that read-out and setting: the result for `CN(C)C(=O)Nc1ccc(Cl)cc1` reads “inactive”. What is called AC50 is the concentration at which the activity in the assay is half-maximal. Consider `O=C(Oc1ccc(Br)cc1)N1CCN2CCC1CC2`, for which the AC50 was 25 µM (active).

A further experiment relates to guinea pig Histamine Receptor (H2), gene 100729734. Nature of the experiment: NVS_GPCR_gH2: NovaScreen (NVS) G Protein-Coupled Receptor Assay for guinea pig Histamine Receptor (H2) (AID 2283342). A digest of the protocol:
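Radioligand displacement on guinea pig striatal membranes, 1 h after dosing, filter-based scintillation counting; loss of signal versus DMSO. Single-point screen at 25 uM in duplicate, then concentration-response up to 50 uM.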
As to `CCOC(=O)[C@]1(c2ccccc2)Oc2ccccc2[C@@H]1N`, the half-maximal activity concentration (AC50) was 4.92 µM (active). For the molecule `[Cl-].[Cl-].[Hg+2]`, the AC50 was 8.27 µM (active). Same read-out and setting: then `O=C(N[C@H](c1ccccc1)[C@@H]1CN2CCC1CC2)c1c(Cl)ccc(C(F)(F)F)c1Cl`, with 3.16 µM (active); and `CCCCCCCCn1sccc1=O`, with 26 µM (active); and `CCC[CH2][Sn]([Cl])([CH2]CCC)[CH2]CCC`, with 3.05 µM (active).

As to `COP(=S)(OC)SCN1C(=O)c2ccccc2C1=O`, the outcome was inactive. Regarding `C[C@]12C=CC3=C4CCC(=O)C=C4CC[C@H]3[C@@H]1CC[C@@H]2O`, the molecule was classed as inactive.

A further experiment deals with NCBI gene 100848466. The experiment can be described thus: NVS_NR_bPR: NovaScreen (NVS) Nuclear Receptor Binding Assay for bovine Progextron Receptor (PR) (AID 2283343).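 On AC50: actives lower bound radioligand signal below DMSO meaning displacement of the label.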 The method, boiled down: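 Bovine uterine membrane preparation, cell-free; radioligand competitive displacement measured by scintillation counting 18 hours after dosing. Loss of signal versus DMSO baseline indicates binding; primary HTS single concentration 25 uM in duplicate, actives followed in concentration series.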
For the molecule `Nc1ccc(N=Nc2ccccc2)cc1`, the molecule was classed as inactive. On the same count and under the same terms, the result for `CCOC(=O)[C@]1(c2ccccc2)Oc2ccccc2[C@@H]1N` reads “inactive”. Regarding `CCC[CH2][Sn]([Cl])([CH2]CCC)[CH2]CCC`, the concentration at half-maximal activity (AC50) is 2.4 µM (active).

Consider `CN(C)[C@@H]1C(=O)C(C(N)=O)=C(O)[C@@]2(O)C(=O)C3=C(O)c4c(O)cccc4[C@@](C)(O)[C@H]3C[C@@H]12`, for which the call was inactive.

A further experiment deals with human Constitutive Androstane Receptor (CAR), NR1I3 (gene 9970) (UniProt Q14994). Nature of the experiment: NVS_NR_hCAR_Antagonist: NovaScreen (NVS) Nuclear Receptor Binding Assay for human Constitutive Androstane Receptor Antagonism (CAR) (AID 2283344). The method, boiled down: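 Cell-free TR-FRET binding read 1 h after dosing, antagonist mode; loss of signal versus DMSO baseline. Primary screen in duplicate at a single 25 uM; actives retested in concentration series.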
Chain of human Constitutive Androstane Receptor (CAR), NR1I3 (gene 9970) (Q14994 whole entry, looked up): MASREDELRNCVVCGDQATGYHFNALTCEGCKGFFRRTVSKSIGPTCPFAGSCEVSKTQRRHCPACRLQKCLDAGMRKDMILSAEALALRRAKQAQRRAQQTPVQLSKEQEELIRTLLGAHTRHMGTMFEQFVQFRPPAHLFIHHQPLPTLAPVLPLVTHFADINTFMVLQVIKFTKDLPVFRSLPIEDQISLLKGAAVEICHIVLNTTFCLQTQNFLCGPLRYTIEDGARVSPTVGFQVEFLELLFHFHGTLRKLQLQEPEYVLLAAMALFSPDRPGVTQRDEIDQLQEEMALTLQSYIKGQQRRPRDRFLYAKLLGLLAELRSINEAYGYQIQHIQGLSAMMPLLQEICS
Take `CCCCC(CC)COC(=O)c1ccc(C(=O)OCC(CC)CCCC)c(C(=O)OCC(CC)CCCC)c1` (centres undefined): the AC50 is 10.7 µM (active). Regarding `Cc1cccc(N)c1N`, the call was inactive.

As for `Oc1ccccc1Cl`, the result was inactive. With `CCNS(=O)(=O)C(F)(F)C(F)(F)C(F)(F)C(F)(F)C(F)(F)C(F)(F)C(F)(F)C(F)(F)F`, the AC50 was 24.1 µM (active).

For a further experiment, the target named is bovine Estrogen Receptor (ER), ESR1 (gene 407238) (UniProt P49884). The experiment can be described thus: NVS_NR_bER: NovaScreen (NVS) Nuclear Receptor Binding Assay for bovine Estrogen Receptor (ER) (AID 2283345).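 Further: actives lower the bound radioligand count which means they displace the ER ligand.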 The method, boiled down: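 Cell-free radioligand binding with bovine uterine membrane extracts, read 18 hours after dosing by scintillation counting. Loss of signal versus DMSO baseline indicates displacement. Primary screen run in duplicate at 25 uM, actives followed in concentration series.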
Chain of bovine Estrogen Receptor (ER), ESR1 (gene 407238) (P49884 whole entry, looked up): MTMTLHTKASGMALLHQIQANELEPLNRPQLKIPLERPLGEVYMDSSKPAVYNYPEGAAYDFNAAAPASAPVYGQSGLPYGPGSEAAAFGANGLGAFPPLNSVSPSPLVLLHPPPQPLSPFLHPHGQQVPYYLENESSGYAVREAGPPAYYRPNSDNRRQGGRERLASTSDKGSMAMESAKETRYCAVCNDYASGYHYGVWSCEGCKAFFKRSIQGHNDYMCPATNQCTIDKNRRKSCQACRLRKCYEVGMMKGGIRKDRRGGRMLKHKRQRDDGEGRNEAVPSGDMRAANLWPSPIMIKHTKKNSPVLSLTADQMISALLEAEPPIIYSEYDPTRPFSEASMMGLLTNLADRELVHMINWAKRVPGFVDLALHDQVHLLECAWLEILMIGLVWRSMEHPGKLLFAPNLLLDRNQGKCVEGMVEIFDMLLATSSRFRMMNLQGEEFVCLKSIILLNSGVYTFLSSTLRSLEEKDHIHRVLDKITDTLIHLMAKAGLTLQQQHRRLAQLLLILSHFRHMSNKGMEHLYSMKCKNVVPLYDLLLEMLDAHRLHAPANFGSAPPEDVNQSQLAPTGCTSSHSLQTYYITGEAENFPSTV
For `Nc1ccc(N=Nc2ccccc2)cc1`, the result was inactive. Same read-out and setting: the result for `[Cl-].[Cl-].[Hg+2]` reads “inactive”; that for `CCCCCCCCn1sccc1=O`, “inactive”. Turning to `C[C@]12C=CC3=C4CCC(=O)C=C4CC[C@H]3[C@@H]1CC[C@@H]2O`, the AC50 is 6.47 µM (active) [middle of 4 runs] and the molecule was called inactive.

For the molecule `Brc1ccc(Oc2ccccc2)cc1`, the call was inactive.

(Values after PubChem BioAssay (EPA / NIEHS).)
